Results on 14 compounds are retold here after PubChem BioAssay (NCI).

Among the test systems are NCI-H23 lung; NCI-H226 lung; NCI-H322M lung; HOP-62 NSCLC; NCI-H460 lung; HOP-92 NSCLC; NCI-H522 lung; A549/ATCC NSCLC; 786-0 renal; COLO 205 colon.
Experiment in all cases: NCI-60 one-dose screen, 48 h (100 = growth as untreated, 0 = no growth, -100 = all killed)
Common to all, as to conditions: 10 µM unless noted

The panel holds about 83,000 compounds, 20% with a hit somewhere; the sample as a whole holds those more often.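 How to read the values: 0–100, growth inhibition (40 = 60% inhibited); 0, no net growth; -100 to 0, cell death (-40 = 40% of starting cells died; -100 = all dead).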 Values without a mark were called inactive. Calls of active or inactive are those of the source. The calls were made as follows: active = growth percent below 10; inactive = the rest.

In the case of `COc1ccc(NCc2cn(-c3ccc(C(=O)O)cc3)nc2-c2ccc(C(=O)O)cc2)cc1C(F)(F)F`, the growth in the experiment with NCI-H23 lung is 99.8%; in the experiment with NCI-H226 lung it was 98.5%; in the experiment with NCI-H322M lung, 89.1%; with HOP-62 NSCLC, 96.6%; in the experiment on NCI-H460 lung, 100%; in the experiment with HOP-92 NSCLC, 66.6%. Further, the growth was 97.8% in the experiment on NCI-H522 lung, 99.8% in the experiment with A549/ATCC NSCLC, 90.4% in the experiment with 786-0 renal and 111% in the experiment on COLO 205 colon.

`COc1ccc2nc3cc(Cl)ccc3c(Nc3ccc(O)cc3)c2c1`: the growth in the experiment with NCI-H23 lung was 72.8%; in the experiment with NCI-H226 lung, 74.4%; in the experiment on NCI-H322M lung, 90.5%; with HOP-62 NSCLC, 68.8%; in the experiment on NCI-H460 lung it was 23.1%; with HOP-92 NSCLC, 78.9%. For the same compound, the growth in the experiment on NCI-H522 lung is 72.5%; in the experiment on A549/ATCC NSCLC, 46.6%; in the experiment on 786-0 renal, 84%; in the experiment on COLO 205 colon, 76.8%.

As for `CC(C)c1ccc(/C=N/N=C(N)N)cc1`, the growth in the experiment with NCI-H23 lung was 80.7%; in the experiment on NCI-H226 lung it was 93.2%; with NCI-H322M lung, 106%; in the experiment with HOP-62 NSCLC, 84.3%; in the experiment on NCI-H460 lung it was 91.1%; in the experiment on HOP-92 NSCLC, 24.1%. For the same compound, the growth in the experiment on NCI-H522 lung was 66.7%; in the experiment with A549/ATCC NSCLC, 88.8%; in the experiment with 786-0 renal it was 93.4%; with COLO 205 colon, 59.8%.

`Clc1ccccc1/C=N\Nc1ccccn1`: the growth is 84.9% in the experiment on NCI-H23 lung; 80.8% in the experiment with NCI-H226 lung; 111% in the experiment with NCI-H322M lung; 83.8% in the experiment on HOP-62 NSCLC; 99.2% with NCI-H460 lung; 83.9% with HOP-92 NSCLC. The growth in the experiment with NCI-H522 lung was 91.7%; in the experiment with A549/ATCC NSCLC, 93.6%; with 786-0 renal, 113%; in the experiment on COLO 205 colon, 95.7%.

As to `CC(C)[C@H]1COC(=O)N1[C@@H]1C(=O)N([C@@H](CCC(=O)N2CCN(C3CCCC3)CC2)C(=O)N[C@@H]2CCCc3ccccc32)[C@@H]1/C=C/c1cccc(Cl)c1`, the growth was 72.1% with NCI-H23 lung; 88.9% in the experiment on NCI-H226 lung; 57.9% in the experiment on NCI-H322M lung; 79% in the experiment on HOP-62 NSCLC; 46.2% in the experiment on NCI-H460 lung; 31.4% in the experiment with HOP-92 NSCLC. Besides, the growth with NCI-H522 lung was 75.5%; with A549/ATCC NSCLC it was 35.9%; in the experiment with 786-0 renal it was 54.9%; in the experiment on COLO 205 colon, 57.7%.

Regarding `Nc1cc(NN=C(c2ccc(O)cc2)c2ccc(O)cc2)c([N+](=O)[O-])cc1[N+](=O)[O-]`, the growth with NCI-H23 lung was -58.3% (active); in the experiment on NCI-H226 lung it was 61.8%; in the experiment on NCI-H322M lung, 110%; in the experiment on HOP-62 NSCLC it was -10.2% (active); with NCI-H460 lung, -60.1% (active); in the experiment on HOP-92 NSCLC, 60.5%. Moreover, the growth is -82% (active) in the experiment on NCI-H522 lung, -49.6% (active) with A549/ATCC NSCLC, -93.9% (active) in the experiment with 786-0 renal and -52.8% (active) with COLO 205 colon.

As for `CCN(CC)CCCOc1ccc2c(c1)O/C(=C\c1cccc(OC)c1)C2=O`, the growth is 83.9% in the experiment with NCI-H23 lung; 87.8% with NCI-H226 lung; 89.8% in the experiment with NCI-H322M lung; 104% with HOP-62 NSCLC; 87.2% in the experiment on NCI-H460 lung; 84.3% with HOP-92 NSCLC. The growth was 98.8% in the experiment with NCI-H522 lung, 93.5% with A549/ATCC NSCLC, 93.8% in the experiment with 786-0 renal and 94.7% in the experiment with COLO 205 colon.

For `COc1cc(C)cc2oc3oc(=N)c(C(=O)c4ccccc4)cc3c(=O)c12`, the growth in the experiment with NCI-H23 lung was 108%; in the experiment on NCI-H226 lung it was 103%; with NCI-H322M lung, 98%; in the experiment on HOP-62 NSCLC it was 106%; with NCI-H460 lung it was 105%; in the experiment on HOP-92 NSCLC, 94.9%. Also, the growth is 96.8% with NCI-H522 lung, 109% in the experiment on A549/ATCC NSCLC, 106% with 786-0 renal and 124% in the experiment with COLO 205 colon.

Turning to `O=C(Nc1ccccc1)Nc1ccc(C(=O)/C=C/c2ccc(N3CCCC3)cc2)cc1`, the growth is 92.3% in the experiment with NCI-H23 lung; 78% with NCI-H226 lung; 83.2% with NCI-H322M lung; 63% in the experiment with HOP-62 NSCLC; 78.7% with NCI-H460 lung; 73.8% in the experiment on HOP-92 NSCLC. For the same compound, the growth is 31.7% in the experiment on NCI-H522 lung, 75.5% with A549/ATCC NSCLC, 93.9% in the experiment with 786-0 renal and 66.6% in the experiment on COLO 205 colon.

`N#Cc1ccc(-c2ccc(COc3ccc(CC4SC(=O)NC4=O)cc3)cc2)cc1` (stereo not given): the growth was 50.7% with NCI-H23 lung; 86.5% in the experiment with NCI-H226 lung; 89.7% in the experiment with NCI-H322M lung; 67.1% with HOP-62 NSCLC; 69.5% with NCI-H460 lung; 66.8% in the experiment on HOP-92 NSCLC. In addition, the growth was 43.8% in the experiment on NCI-H522 lung, 48.1% in the experiment with A549/ATCC NSCLC, 83% with 786-0 renal and 103% in the experiment with COLO 205 colon.

As for `CC(C)CCSC1=CC(=O)c2ccccc2C1=O`, the growth with NCI-H23 lung is 78%; in the experiment on NCI-H226 lung, 69.6%; with NCI-H322M lung, 79.6%; in the experiment on HOP-62 NSCLC, 78.4%; with NCI-H460 lung it was 103%; in the experiment on HOP-92 NSCLC it was -74.5% (active). Besides, the growth in the experiment on NCI-H522 lung is -68.9% (active); in the experiment on A549/ATCC NSCLC, 79.7%; in the experiment with 786-0 renal it was 90.6%; with COLO 205 colon, 132%.

On to `COc1ccc(C(=O)/C=C/c2ccccn2)c(O)c1`, for which the growth is 85.4% in the experiment on NCI-H23 lung; 98% with NCI-H226 lung; 95.3% in the experiment on NCI-H322M lung; 87.5% with HOP-62 NSCLC; 89.7% with NCI-H460 lung; 78.6% in the experiment on HOP-92 NSCLC. Besides, the growth is 69.4% in the experiment with NCI-H522 lung, 94% in the experiment on A549/ATCC NSCLC, 79.6% in the experiment with 786-0 renal and 103% in the experiment on COLO 205 colon.

`CCCCNC(=O)NS(=O)(=O)Cc1ccccc1`: the growth is 114% in the experiment with NCI-H23 lung; 107% with NCI-H226 lung; 118% with NCI-H322M lung; 107% in the experiment on HOP-62 NSCLC; 111% in the experiment on NCI-H460 lung; 94.4% in the experiment on HOP-92 NSCLC. Besides, the growth was 102% with NCI-H522 lung, 101% in the experiment on A549/ATCC NSCLC, 99% with 786-0 renal and 118% in the experiment with COLO 205 colon.

Turning to `Cc1ccc(Oc2c(/C=N/NC(=O)Cn3c(=O)sc4ccccc43)c(C)nn2-c2ccccc2)cc1`, the growth in the experiment with NCI-H23 lung is 50.6%; in the experiment on NCI-H226 lung it was 62%; with NCI-H322M lung, 67.3%; in the experiment on HOP-62 NSCLC, 71.5%; in the experiment with NCI-H460 lung it was 52%; with HOP-92 NSCLC, 46.1%. Moreover, the growth with NCI-H522 lung was 46.7%; with A549/ATCC NSCLC, 32.8%; in the experiment with 786-0 renal it was 80.9%; with COLO 205 colon, 42.4%.
